Screens: PubChem, National Center for Advancing Translational Sciences (NCATS)
TrxR1 substrate: qHTS Assay for Substrates of Mammalian Selenoprotein Thioredoxin Reductase 1 (TrxR1): qHTS; Thioredoxin reductase 1, cytoplasmic (Rattus norvegicus), O89049; purified TrxR1 substrate turnover, NADPH consumption readout; Potency, µM (highest dose often 114 µM), for the others: at the highest dose activity change, negative = substrate turnover; 0.01% of 390,000 active; AID 588456, 2011; note: % is set by controls: 0 for no effect and ±100 for the full control effect; nearly all actives have a fitted effect of over 50% in size
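Rat TrxR1, dispensed at 90 nM, was prereduced with 400 uM NADPH (final) for 5 min at ~22 deg C, then incubated with compound 15 min before 400 uM selenite. A first-read NADPH fluorescence drop versus no-compound background flagged substrates.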
rTrxR1 inhibitor: qHTS Assay for Inhibitors of Mammalian Selenoprotein Thioredoxin Reductase 1 (TrxR1): qHTS; 1% of 390,000 active; Thioredoxin reductase 1, cytoplasmic (Rattus norvegicus), O89049; Potency, µM (doses to about 114 µM), inactives show at the top dose activity change, negative = inhibition, hits mostly inhibitors; AID 588453, 2011; recombinant rTrxR1, NADPH fluorescence consumption, selenite substrate; note: % is set by controls: 0 for no effect and ±100 for the full control effect; nearly all actives have a fitted effect of over 65% in size
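Rat TrxR1 (90 nM in the dispensed reagent) was pre-reduced with 400 uM NADPH for 5 min at room temperature, then incubated with compound for 15 min. After 400 uM selenite was added, NADPH fluorescence (Ex 340/Em 450 nm) was followed for 8 min.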
Nrf2 ARE act: qHTS of Nrf2 Activators; AREc32 ARE-luciferase reporter (MCF7-derived line), luminescence, 24 h; Potency, µM (highest dose often 46.1 µM), for inactives: at the highest dose activation, actives largely listed as activators; 0.31% of 410,000 active; AID 624171, 2012; note: % of control where 0% means no effect; nearly all actives have a fitted effect of over 65% in size
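AREc32 cells carrying an ARE-driven firefly luciferase reporter were seeded at 1000 cells/well in OPTI-MEM with 5% FBS, then exposed to compound for 24 hr at 37 deg C. Luminescence was read with Steady-Glo after 30 min at RT.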
Nrf2 block: Nrf2 qHTS screen for inhibitors | A549 ARE-Fluc reporter, luciferase luminescence, 18-24 h | Potency, µM (highest dose often 46 µM), for inactives: at the top dose activity change, negative = inhibition, most hits filed as inhibitors | 2.1% of 360,000 active | AID 504444, 2011; note: % is set by controls: 0 for no effect and ±100 for the full control effect; nearly all actives have a fitted effect of over 60% in size
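A549 ARE_Fluc cells (5000/well, 5% FBS OPTI-MEM) pre-incubated 2 h, then treated with compounds 18-24 h at 37C/5% CO2 in concentration-response. CellTiter-Fluor viability read first; BugLite luciferase luminescence after 15 min at room temperature gives Nrf2 activity.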
GALK inh: qHTS Assay for Inhibitors of Human Galactokinase (GALK) | 0.007% of 270,000 active | Purified GALK, Kinase-Glo residual ATP luminescence | P51570 | Potency, µM (top dose mostly 57.5 µM), without a hit: top-dose activity change, negative = inhibition, most hits filed as inhibitors; note: % is set by controls: 0 for no effect and ±100 for the full control effect
Target sequence (P51570 whole entry, looked up): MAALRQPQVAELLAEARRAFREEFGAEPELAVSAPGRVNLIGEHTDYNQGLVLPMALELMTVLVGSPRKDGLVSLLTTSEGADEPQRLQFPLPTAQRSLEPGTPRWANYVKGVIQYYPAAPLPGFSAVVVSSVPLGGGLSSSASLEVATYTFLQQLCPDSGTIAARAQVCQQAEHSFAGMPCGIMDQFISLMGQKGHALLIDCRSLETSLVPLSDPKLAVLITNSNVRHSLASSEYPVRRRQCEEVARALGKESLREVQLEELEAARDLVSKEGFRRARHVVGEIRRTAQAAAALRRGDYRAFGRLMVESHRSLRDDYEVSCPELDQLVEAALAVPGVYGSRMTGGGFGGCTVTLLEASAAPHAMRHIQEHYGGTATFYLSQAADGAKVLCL
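Kinase-Glo Plus luminescence measured ATP left after a 1 h room-temperature reaction. The reaction used 5 nM GALK, 100 uM galactose and 35 uM ATP at pH 8.0 (20 mM HEPES, 5 mM MgCl2, 60 mM NaCl, 1 mM DTT, 0.01% BSA).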
A549 viability: Nrf2 qHTS screen for inhibitors: counterscreen for cytotoxicity; A549 ARE-Fluc cells, CellTiter-Fluor viability, 18-24 h; Potency, µM (doses to about 46 µM), without a hit: top-dose activity change, negative = cytotoxicity, most hits filed as inhibitors; 0.16% of 390,000 active; note: % is set by controls: 0 for no effect and ±100 for the full control effect
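A549 ARE_Fluc cells in 5% FBS OPTI-MEM were exposed to compounds in concentration-response for 18-24 h at 37 deg C. Viability was read by CellTiter-Fluor fluorescence (Ex 405/Em 525) after 30 min, before the luciferase read.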
Active calls of the source: *; ? = inconclusive; · = no result given; [ ] = another dose, or the depositor's remark. In the library only some 3% were active in any assay of this set; here they are far more common. Calls come from the whole dose curve; as a rule, active = well fitted curve in the direction sought with a large enough effect; inconclusive = small, poorly fitted or top-dose-only effect, or another doubt; inactive = no such curve, though single readings can be large; an effect the other way counts as inactive or inconclusive. Potency is the fitted concentration of half-maximal effect.

SMILES	TrxR1 substrate	rTrxR1 inhibitor	Nrf2 ARE act	Nrf2 block	GALK inh	A549 viability
CCN(CC)c1ccc(/C=C/c2c(C)cnc3ccccc23)cc1	-7%	5%	·	·	·	·
O=c1[nH]nc(-c2ccc(NCCO)c([N+](=O)[O-])c2)c2ccccc12	1%	7%	3%	?	1%	-13%
CCc1ccc(S(=O)(=O)c2nnn(-c3ccc(F)cc3)c2N)cc1	4%	11%	-1%	13µM*	·	-4%
CCOc1cc(/C=C2\C(=O)N(CCc3ccc(OC)c(OC)c3)C(C)=C2C(=O)OC)ccc1O	-4%	?	19%	-13%	1%	0%
O=C(COc1ccc(Cl)cc1)Nc1ccc(N2CCN(C(=O)c3ccco3)CC2)cc1	3%	27%	0%	23µM*	-4%	-1%
Cc1ccc2oc(C(=O)Nc3ccc(S(=O)(=O)N(C)c4ccccc4)cc3)cc(=O)c2c1	0%	17%	0%	12%	·	11%
O=C1c2ccccc2C(=O)c2cc(S(=O)(=O)Nc3cccc4cccnc34)ccc21	·	·	·	5.2µM*	·	-19%
CC(=O)c1c(C)[nH]c(C(=O)CN2CCN(S(=O)(=O)c3ccccc3[N+](=O)[O-])CC2)c1C	2%	-8%	3%	21µM*	·	-8%
Cc1ccc(NC(=S)NC(=O)C2CCC2)cc1C	3%	50µM*	6%	?	-3%	1%
c1ccc2c(c1)ncc1cccn12	517%	-5%	0%	2%	-1%	4%
CC(C)Cc1ccc(CN2CCCC(NC(=O)CCN3CCCCC3=O)C2)cc1 (centres undefined)	1%	4%	-2%	3%	0%	7%
Cn1nc(C(F)(F)F)c(C(=O)Nc2ccc(F)cc2F)c1Sc1cccc(Cl)c1	-4%	17%	0%	18µM*	-2%	?
COc1ccccc1S(=O)Cc1ccc(C(=O)NCCc2ccc(Cl)cc2)o1 (centres undefined)	2%	18µM*	1%	-18%	2%	0%
CCOC(=O)c1ccc2c(c1)nc(C1CCN(S(=O)(=O)c3cccs3)CC1)n2CC	-1%	-2%	2%	26µM*	-4%	?
CCc1ccc(N2CCn3c2nc2c3c(=O)n(Cc3c(F)cccc3Cl)c(=O)n2C)cc1	7%[11.4 µM]	46%[11.4 µM]	-1%	23µM*	·	-8%
COC(=O)c1nnn(-c2cccc(C)c2)c1C(=O)OC	-3%	1%	-1%	0%	·	1%
Cc1cccc(-c2nnn3c2nc(NCc2ccc4c(c2)OCO4)c2ccccc23)c1	0%	-1%	2%	8%	·	6%
Clc1ccccc1-c1nn2c(-c3cc(-c4ccccc4)n[nH]3)nnc2s1	13%[0.0914 µM]	18%	·	23µM*	·	-15%
Cc1ccc2c(CNCc3cccs3)c(C(=O)O)n(Cc3ccc(F)cc3)c2c1	-8%	-1%	4%	-22%	·	12µM*
CCCc1nc2ccccc2c(=O)n1NC(=O)c1c(O)c2ccccc2n(C)c1=O	8%	15%	0%	18µM*	-1%	-22%
